Screening results deposited in PubChem by The Scripps Research Institute Molecular Screening Center.
An excerpt weighted towards active compounds, which were near 4.1% of everything screened.
DAX1 inh-1 – inhibitors of DAX1 repression of SF-1 activated StAR promoter. HEK293T StAR-luciferase reporter, SF-1/DAX-1 repression relief. inhibition, % at 6.8 µM. hit rate 1.1% among 370,000. AID 652010;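 active means inhibition above the mean over all tested compounds plus 3 SD, cut at about 3.6% in these data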;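 further: 0% = DAX-1 cells with DMSO and 100% = cells lacking DAX-1 with DMSO; higher inhibition means more luminescence from relief of DAX-1 repression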
hgDAF-12 ag – activates the H. glycines DAF-12 receptor ligand-binding domain. hit rate 1.8% among 370,000. AID 687014. activation, % at 6.8 µM. HEK293 GAL4-hgDAF12 UAS-luciferase reporter, agonist luminescence; normalized to butyrate control;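 active means activation above a cutoff set at the mean of all screened compounds plus 3 SD, cut at about 10% in these data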;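 further: 0% = DMSO wells and 100% = sodium butyrate wells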
ssDAF-12 act – activators of S. stercoralis DAF-12 nuclear receptor; hit rate 1% among 370,000; AID 652126; HEK293 ssDAF-12/GRIP1 lit1-tk-luc reporter, luminescence; % of 3 µM dafachronic acid response; activation, % at 6.8 µM;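 active means activation above the mean over all tested compounds plus 3 SD, cut at about 0.9% in these data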;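 further: 0% = DMSO-only wells and 100% = 3 µM delta7-dafachronic acid wells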
hcDAF-12 act – activators of H. contortus DAF-12 nuclear receptor. activation, % at 6.8 µM. hit rate 1.4% among 370,000. HEK293 hcDAF-12 lit1-tk-luc reporter, luminescence; 0% DMSO, 100% Δ7-dafachronic acid;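 active means activation above the mean of all tested compounds plus 3 SD, cut at about 5.5% in these data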;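 further: 100% = response to 3 µM Δ7-dafachronic acid high control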
DAX1 inh-2 – NR0B1 (DAX1) inhibition | HEK293 Gal4-DAX1 luciferase reporter, luminescence | AID 504766 | P51843 | inhibition, % at 6.75 µM | hit rate 0.99% among 340,000;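 active means inhibition above the mean over all tested compounds plus 3 SD, cut at about 4.2% in these data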;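 further: 0% = DAX1-transfected cells with DMSO and 100% = empty-vector control cells with DMSO; inhibition shows as a rise in luminescence from relieved DAX1 repression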
Target sequence (P51843 207-470 limits assumed): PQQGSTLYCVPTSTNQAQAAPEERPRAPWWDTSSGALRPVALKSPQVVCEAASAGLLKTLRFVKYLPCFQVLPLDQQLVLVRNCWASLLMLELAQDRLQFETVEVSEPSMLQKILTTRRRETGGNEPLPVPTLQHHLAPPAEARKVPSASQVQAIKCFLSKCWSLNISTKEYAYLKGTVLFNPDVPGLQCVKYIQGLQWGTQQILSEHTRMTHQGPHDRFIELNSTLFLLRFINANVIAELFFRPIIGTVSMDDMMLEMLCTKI
DAX1 conf – confirmation of human DAX1 (NR0B1) inhibitors. shares compounds with DAX1 inh-1. HEK293T StAR-promoter luciferase reporter, SF-1/DAX-1 repression. inhibition, % at 6.8 µM. hit rate 87% among 2,400. AID 652134;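 active means inhibition above the average of every tested compound plus 3 SD, cut at about 3.8% in these data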;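 further: 0% = DAX-1 cells with DMSO and 100% = no DAX-1 control cells with DMSO; active compounds raise luminescence by relieving repression of the StAR reporter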
SF1 mutant ctr – counter-screen for DAX1 inhibitors: nonselective inhibitors with SF-1 AF2 mutant; shares compounds with DAX1 inh-1; HEK293 StAR-luciferase, luminescence; inhibition, % at 6.8 µM; hit rate 78% among 2,400; AID 652136;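 active means inhibition above the mean of all tested compounds plus 3 SD, cut at about 3% in these data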;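 further: 0% = DAX-1 transfected cells with DMSO and 100% = cells without DAX-1 with DMSO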
* marks the source's active call; other numbers are inactive results; x = not tested or not shown.

SMILES	DAX1 inh-1	hgDAF-12 ag	ssDAF-12 act	hcDAF-12 act	DAX1 inh-2	DAX1 conf	SF1 mutant ctr
COCC(=O)N/N=C\c1ccccc1OC/C=C/c1ccccc1	8.1*	11*	-1	1	1	4	4.8*
Cc1c(/C=N\NC(=O)c2ccc(F)cc2)cnn1C	0	0	-1	0	-1	x	x
O=C(Nc1ncccc1O)c1ccc(NS(=O)(=O)c2ccc3[nH]c(=O)[nH]c3c2)cc1	15*	5	0	-1	2	19*	15*
Cc1cccc(NC(=O)c2ccc3c(=O)n4c(nc3c2)CCCCC4)n1	7.0*	8	-1	5	-1	6.2*	3
CS(=O)(=O)c1ccc(-c2nn[nH]n2)cc1	0	-1	-1	0	0	x	x
Oc1c(Br)cc(Br)cc1C=Nc1ccc2c(c1)OCCO2	-2	-3	-2	-3	-1	x	x
Nc1n[nH]c2cc(=O)n(-c3cccc(C(F)(F)F)c3)nc12	0	-1	-2	2	-2	x	x
O=C(NC1CC1)c1cc2cc3ccccc3nc2s1	4.9*	10	0	1	1	7.6*	4.6*
CC(=O)N/N=C/c1cc(C(C)C)cc(/C=N/NC(C)=O)c1O	0	-2	-1	-3	0	x	x
Nc1nc2ccccc2n1S(=O)(=O)c1ccccc1	4.8*	-1	-1	-1	x	2	1
COc1ccc(-c2csc(N3C(=N)SCC3=O)n2)cc1	6.9*	13*	0	6.4*	2	16*	7.4*
C[C@@H]1O[C@H](CCc2cccc(Cl)c2)CC2=C1C(=O)OC(C)(C)O2	0	-2	-2	-2	x	x	x
C/C(Cn1nnc([N+](=O)[O-])n1)=N\NC(=O)c1ccccc1	0	5	-1	-1	0	x	x
O=C1Nc2ccccc2N(C(=O)c2ccc(-c3ccccc3)cc2)C1c1nc2ccccc2[nH]1 (stereo unspecified)	20*	26*	1	9.1*	x	8.2*	4.8*
Cc1cc(F)ccc1S(=O)(=O)Nc1ccccc1C(=O)NC1CCN(Cc2ccccc2)CC1	0	-1	-1	-1	0	x	x
CCN=c1scc(-c2ccco2)n1/N=C/c1ccc(OC)c(O)c1	5.0*	10	0	3	2	15*	7.3*
COc1ccccc1Oc1ncnc2c1cnn2-c1ccccc1	4.7*	12*	-1	2	0	3	3.6*
O=C(CSc1ncccn1)NCc1ccc(Cl)cc1	1	6	-1	1	1	x	x
CC(C)(C)NC(=O)COC(=O)c1ccc(Cl)c(S(N)(=O)=O)c1	1	1	0	-1	0	x	x
CCOc1ccc(N2C(=O)Nc3ccc(Br)cc3C2(O)C(=O)NCCN(C)C)cc1 (stereo unspecified)	0	-1	-1	1	0	x	x
COc1ccc2oc(C(=O)NCCc3ccccc3)c(C)c2c1	5.2*	3	-1	3	-2	7.1*	0
COc1ccc(CC(=O)Nc2ccc(-c3nc4cc(C)ccc4o3)c(O)c2)cc1OC	1	3	-1	1	0	x	x
CC(C)OC(=O)c1ccc2ccc(-c3ccccc3)nc2c1	8.4*	9	1	2	x	15*	7.3*
Cc1nc(Nc2ccccc2)c2oc3ccc(Cl)cc3c2n1	0	4	-1	0	0	x	x
C=C[C@@]1(C)CC(=O)[C@]2(O)[C@@]3(C)[C@@H](O)CCC(C)(C)[C@@H]3[C@H](O)[C@H](OC(C)=O)[C@@]2(C)O1	9.6*	-11	-2	-5	1	22*	-6
SMILES	DAX1 inh-1	hgDAF-12 ag	ssDAF-12 act	hcDAF-12 act	DAX1 inh-2	DAX1 conf	SF1 mutant ctr
N/C(=N\OC(=O)CCCc1ccccc1)c1ccccn1	1	4	-1	0	0	x	x
CCN1CCN(c2ccc(NC(=O)c3cc4ccccc4cc3OC)cc2C)CC1	5.1*	11*	-1	0	1	7.0*	3.1*
COc1ccc(CN(C)CC#Cc2ccccc2)c(OC)c1	-2	1	-1	0	x	x	x
COc1ccc(C(CNC(=O)c2ccc(C)c(S(=O)(=O)Nc3ccccc3OC)c2)N2CCCC2)cc1 (stereo unspecified)	5.3*	3	-1	2	1	6.2*	5.3*
Clc1ccc(-c2cn3cc(Br)ccc3n2)cc1Cl	8.0*	23*	3.0*	14*	2	13*	5.2*
Cc1c(C(=O)OCC(C)C)[nH]c2c1C(=O)CC(c1ccco1)C2 (stereo unspecified)	6.3*	-5	-1	-2	-2	9.0*	-8
O=C1[C@@H](CCc2ccccc2)[C@@H]2c3ccccc3C=NN2[C@@H]2c3ccccc3C=NN12	0	3	-1	2	x	x	x
CC(C)c1ccc2nc(N)sc2c1	5.9*	11*	-1	5.8*	3	11*	6.6*
CCCCCCCCN1CCS(=O)(=O)N(Cc2ccc(OC)cc2)C(C(=O)OC)C1 (stereo unspecified)	-2	-2	-2	-2	x	x	x
O=C1N(Cc2cccnc2)C[C@@H]2C[C@@H](c3cccc(OC4CCCC4)c3)N3CCC[C@@]123	0	0	0	0	0	x	x
CC(c1ccccn1)N(C)C(=O)c1ccc2nc(Cc3ccccc3F)oc2c1 (stereo unspecified)	4.8*	8	-1	3	2	5.3*	4.4*
CC(C)(c1ccccc1)c1ccc(OCc2ccc(C(=O)O)o2)cc1	11*	9	0	4	2	5.3*	4.9*
CC(=O)c1c(C)[nH]c(C(=O)Nc2ccc(C)c(S(=O)(=O)N(C)C)c2)c1C	13*	10*	1.0*	5	4	15*	6.7*
COc1ccccc1CNC(=O)COC(=O)COc1ccccc1Cc1ccccc1	-1	1	0	-1	1	x	x
COc1ccc2cc3c(N)nn(C(=O)c4ccccc4Cl)c3nc2c1	-2	5	-3	-5	0	x	x
CCOC(=O)c1c(C)[nH]c(C(=O)OCc2ccccc2)c1C	15*	12*	1.9*	4	1	12*	5.5*
Cc1cc(C)cc([C@H]2C[C@]34CN(Cc5ccccc5)S(=O)(=O)[C@H]3C[C@H]2O4)c1	2	-2	-1	-1	x	x	x
